# Records with an inconclusive call do not appear. The source made the active and inactive calls. Calls come from the whole dose curve; as a rule, active = well fitted inhibition curve with a large enough effect; inconclusive = small, poorly fitted or top-dose-only effect; inactive = no such curve, though single readings can be large or run the other way.
# Molecular target: Cytochrome P450 2D6 (Homo sapiens) (UniProt P10635)
# Test: qHTS Assay for Inhibitors and Substrates of Cytochrome P450 2D6 (AID 891); note: nearly all actives have a fitted effect of over 60% in size
# Conditions: recombinant CYP2D6, luciferin-ME EGE luminescence; series mostly up to 57.1 µM; activity change, negative = inhibition: at the top concentration
# Experimental: NIH Molecular Libraries Screening Centers Network [MLSCN]
# NIH Chemical Genomics Center [NCGC]
# The P450 gene superfamily is involved in the metabolism and clearance of xenobiotics. This assay used human CYP2D6 to measure the demethylation of ethylene glycol ester of luciferin 6' methyl ether (Luciferin-ME EGE; […]) to luciferin. The luciferin is then measured by luminescence after the addition of a luciferase detection reagent. Luciferin-ME EGE concentration in the assay was equal to its Km for CYP2D6. Inhibitors and some substrates limit the production of luciferin, and decrease measured luminescence.
# NCGC Assay Protocol Summary:
# Two uL of enzyme and substrate mix (final concentrations: 5nM CYP2D6, 30uM Luciferin-ME EGE, 100mM KPO4) were dispensed into a white, solid bottom 1536-well microtiter plate. 23nL of compound was transferred by a pin tool. The plate was incubated at room temperature for 10 min. Two uL of an NADPH regeneration solution (Promega supplied reagent) was dispensed and the reaction was allowed to continue for 60 min at room temperature. Then the reaction was stopped by reconstituted luciferin detection buffer. After another 20 min of incubation the plate was read on the ViewLux (Perkin Elmer) at 60 sec exposure and 2x2 binning. This protocol was carried out with Promega-Glo reagents and further information can be found at http://www.promega.com/tbs/tb325/tb325.pdf. Data were normalized to the to AC100 inhibition (1.43 uM quinidine).
# Keywords: P450, CYP2D6, Luciferase, MLSMR, MLSCN, NIH Roadmap, qHTS, NCGC
# % is set by controls: 0 for no effect and ±100 for the full control effect; potency is the fitted concentration of half-maximal effect.
# Sequence of Cytochrome P450 2D6 (Homo sapiens) (P10635 whole entry, looked up): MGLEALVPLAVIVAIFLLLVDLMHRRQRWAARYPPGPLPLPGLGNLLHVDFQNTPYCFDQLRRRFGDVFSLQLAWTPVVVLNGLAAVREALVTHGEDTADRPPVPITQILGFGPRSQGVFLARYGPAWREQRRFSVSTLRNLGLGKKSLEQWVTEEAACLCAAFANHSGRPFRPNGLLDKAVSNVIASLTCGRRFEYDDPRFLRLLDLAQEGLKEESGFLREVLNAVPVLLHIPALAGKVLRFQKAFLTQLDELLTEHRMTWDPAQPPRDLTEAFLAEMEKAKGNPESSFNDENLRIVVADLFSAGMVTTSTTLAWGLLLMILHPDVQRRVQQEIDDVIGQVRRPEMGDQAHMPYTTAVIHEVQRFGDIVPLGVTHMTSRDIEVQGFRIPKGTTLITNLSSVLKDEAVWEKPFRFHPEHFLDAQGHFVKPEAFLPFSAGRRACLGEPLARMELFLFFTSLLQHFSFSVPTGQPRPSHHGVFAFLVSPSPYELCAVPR
SMILES,"activity change, negative = inhibition",Potency
NCCC[C@@H](CC(=O)N[C@@H]1CCCC[C@H]1C(=O)N[C@H](CC(=O)N[C@@H](CCC(=O)O)CC(=O)O)Cc1c[nH]c2ccccc12)NC(=O)C[C@H](Cc1c[nH]c2ccccc12)NC(=O)[C@@H]1CCCC[C@H]1N,-1.56% (inactive),–
O=c1c(O)c(-c2ccccc2)oc2cc(O)cc(O)c12,–,20 µM (active)
NCCC[C@@H](CC(=O)N[C@@H]1CCNC[C@H]1C(=O)N[C@H](CC(=O)N[C@@H](CCC(=O)O)CC(=O)O)Cc1ccccc1)NC(=O)C[C@H](CO)NC(=O)[C@@H]1CCCC[C@H]1N,5.44% (inactive),–
C[C@@H]1O[C@@H](OC[C@@H]2O[C@@H](Oc3c(-c4ccc(O)c(O)c4)oc4cc(O)cc(O)c4c3=O)[C@H](O)[C@H](O)[C@@H]2O)[C@H](O)[C@H](O)[C@@H]1O,11.7% (inactive),–
CC(C)C[C@@H](CC(=O)N[C@@H](CCCN)CC(=O)N[C@@H]1CCNC[C@H]1C(=O)N[C@H](CC(=O)N[C@@H](CCC(=O)O)CC(=O)O)Cc1ccccc1)NC(=O)[C@@H]1CNCC[C@H]1N,-10.2% (inactive),–
NCCC[C@@H](CC(=O)N[C@@H]1CCCC[C@H]1C(=O)N[C@H](CC(=O)N[C@@H](CCC(=O)O)CC(=O)O)Cc1ccccc1)NC(=O)C[C@H](Cc1c[nH]c2ccccc12)NC(=O)[C@@H]1CCCC[C@H]1N,-9.35% (inactive),–
CC[C@]1(O)C[C@H]2CN(CCc3c([nH]c4ccccc34)[C@](C(=O)OC)(c3cc4c(cc3OC)N(C=O)[C@H]3[C@@](O)(C(=O)OC)[C@H](OC(C)=O)[C@@]5(CC)C=CCN6CC[C@]43[C@H]65)C2)C1,24.2% (inactive),–
CC(=O)[C@H]1[C@H]2[C@H](C(=O)[C@@H]3OC[C@H]2O3)[C@@H]2c3ccccc3C=CN12,-18.8% (inactive),–
Clc1ccc([C@@H](c2ccccc2Cl)C(Cl)Cl)cc1,-0.636% (inactive),–
NCCC[C@@H](CC(=O)N[C@@H]1CCCC[C@H]1C(=O)N[C@H](CC(=O)N[C@@H](CCC(=O)O)CC(=O)O)Cc1ccccc1)NC(=O)C[C@H](CO)NC(=O)[C@@H]1CNCC[C@H]1N,-8.55% (inactive),–
C[C@@H](C(=O)NCCF)[C@H]1C[C@]1(C)[C@H](NC(=O)OCc1ccccc1)c1ccccc1,–,6.31 µM (active)
CC(C)C[C@@H](CC(=O)N[C@@H](CCC(=O)O)CC(=O)O)NC(=O)[C@@H]1CNCC[C@H]1NC(=O)C[C@@H](NC(=O)C[C@H](Cc1ccccc1)NC(=O)[C@@H]1CNCC[C@H]1N)C(C)C,-8.14% (inactive),–
C/C(=C\CNc1ncnc2c1ncn2[C@@H]1O[C@@H](CO)[C@@H](O)[C@H]1O)CO,3.61% (inactive),–
COc1ccc(-c2cc(=O)c3ccc(O)cc3o2)cc1,1.62% (inactive),–
COc1ccc([C@@H]2CC(=O)c3c(O)cc(O[C@@H]4O[C@@H](CO[C@@H]5O[C@@H](C)[C@@H](O)[C@@H](O)[C@H]5O)[C@@H](O)[C@@H](O)[C@H]4O)cc3O2)cc1O,15.7% (inactive),–
Cc1cc(C(=O)N[C@H](c2ccccc2)[C@@]2(C)C[C@@H]2[C@@H](C)C(=O)Nc2ccc3ccccc3c2)n(C)n1,–,0.0398 µM (active)
COc1ccc2c(c1)[C@]1(C)CCC[C@](C)(CO)[C@@H]1CC2,-20.5% (inactive),–
CC(C)C[C@@H](CC(=O)N[C@H](CC(=O)N[C@@H]1CCCC[C@H]1C(=O)N[C@H](CC(=O)N[C@@H](CCC(=O)O)CC(=O)O)Cc1ccccc1)C(C)C)NC(=O)[C@@H]1CNCC[C@H]1N,-1.69% (inactive),–
CC(=O)Oc1cc(OC(C)=O)c2c(=O)cc(-c3ccc(OC(C)=O)c(OC(C)=O)c3)oc2c1,1.99% (inactive),–
C=C1CC[C@@H]2O[C@]2(C)CC[C@@H]2[C@H]1CC2(C)C,-17.1% (inactive),–

SMILES,"activity change, negative = inhibition",Potency
CC(C)C[C@@H](CC(=O)N[C@H](CC(=O)N[C@@H]1CCCC[C@H]1C(=O)N[C@H](CC(=O)N[C@@H](CCC(=O)O)CC(=O)O)Cc1ccccc1)C(C)C)NC(=O)[C@@H]1CCCC[C@H]1N,-5.89% (inactive),–
CC(C)C[C@@H](CC(=O)N[C@@H](CCCN)CC(=O)N[C@@H]1CCCC[C@H]1C(=O)N[C@H](CC(=O)N[C@@H](CCC(=O)O)CC(=O)O)Cc1c[nH]c2ccccc12)NC(=O)[C@@H]1CCCC[C@H]1N,-10.2% (inactive),–
NCCC[C@@H](CC(=O)N[C@@H]1CCNC[C@H]1C(=O)N[C@H](CC(=O)N[C@@H](CCC(=O)O)CC(=O)O)Cc1c[nH]c2ccccc12)NC(=O)C[C@H](Cc1c[nH]c2ccccc12)NC(=O)[C@@H]1CCCC[C@H]1N,1.96% (inactive),–
CC(C)[C@@H](CC(=O)N[C@@H]1CCCC[C@H]1C(=O)N[C@H](CC(=O)N[C@@H](CCC(=O)O)CC(=O)O)Cc1ccccc1)NC(=O)C[C@H](Cc1ccccc1)NC(=O)[C@@H]1CCCC[C@H]1N,-1.21% (inactive),–
CC(C)C[C@@H](CC(=O)N[C@@H](CCCN)CC(=O)N[C@@H]1CCCC[C@H]1C(=O)N[C@H](CC(=O)N[C@@H](CCC(=O)O)CC(=O)O)CC(C)C)NC(=O)[C@@H]1CCCC[C@H]1N,0.257% (inactive),–
CC[C@H]1C(=O)OC[C@@H]1Cc1cncn1C,7.86% (inactive),–
NCCC[C@@H](CC(=O)N[C@@H]1CCNC[C@H]1C(=O)N[C@H](CC(=O)N[C@@H](CCC(=O)O)CC(=O)O)Cc1c[nH]c2ccccc12)NC(=O)C[C@H](CO)NC(=O)[C@@H]1CNCC[C@H]1N,-12.8% (inactive),–
CCCCCCCCCCCCCCCCOC[C@@H](COCC(F)(F)F)OP(=O)(O)OCO,-14.1% (inactive),–
CC(C)[C@@H](CC(=O)N[C@@H]1CCCC[C@H]1C(=O)N[C@H](CC(=O)N[C@@H](CCC(=O)O)CC(=O)O)Cc1c[nH]c2ccccc12)NC(=O)C[C@H](CO)NC(=O)[C@@H]1CCCC[C@H]1N,-1.42% (inactive),–
COc1cc(-c2cc(=O)c3ccccc3o2)ccc1O,–,31.6 µM (active)
CC(C)C[C@@H](CC(=O)N[C@@H](CCC(=O)O)CC(=O)O)NC(=O)[C@@H]1CNCC[C@H]1NC(=O)C[C@H](CCCN)NC(=O)C[C@H](Cc1ccccc1)NC(=O)[C@@H]1CCCC[C@H]1N,-8.15% (inactive),–
CCCC[C@H](CC)CN=C(N)NC(N)=NCCCCCCN=C(N)NC(N)=NC[C@@H](CC)CCCC,–,3.16 µM (active)
NCCC[C@@H](CC(=O)N[C@@H]1CCNC[C@H]1C(=O)N[C@H](CC(=O)N[C@@H](CCC(=O)O)CC(=O)O)Cc1c[nH]c2ccccc12)NC(=O)C[C@H](Cc1ccccc1)NC(=O)[C@@H]1CCCC[C@H]1N,0.681% (inactive),–
CC1(NC[C@@H](O)COc2cccc3[nH]ccc23)CCC(C(C)(C)NC(=O)CBr)CC1 (stereo not given in full),–,1.26 µM (active)
OC1c2ccccc2-c2nc3ccccc3cc21 (stereo not given),–,20 µM (active)
c1ccc2c(c1)Cc1cc3ccccc3nc1-2,–,12.6 µM (active)
CC(C)C[C@@H](CC(=O)N[C@@H](CCC(=O)O)CC(=O)O)NC(=O)[C@@H]1CCCC[C@H]1NC(=O)C[C@@H](NC(=O)C[C@H](Cc1c[nH]c2ccccc12)NC(=O)[C@@H]1CNCC[C@H]1N)C(C)C,7.47% (inactive),–
CC1=C(\C=C/C(C)=C/C=C\C(C)=C\CO)C(C)(C)CCC1,5.13% (inactive),–
CC(C)C[C@@H](CC(=O)N[C@@H](CCCN)CC(=O)N[C@@H]1CCNC[C@H]1C(=O)N[C@H](CC(=O)N[C@@H](CCC(=O)O)CC(=O)O)CC(C)C)NC(=O)[C@@H]1CCCC[C@H]1N,-5.58% (inactive),–
C[C@@H](C(=O)Nc1ccc2ccccc2c1)[C@H]1C[C@]1(C)[C@H](NP(=O)(c1ccccc1)c1ccccc1)c1ccccc1,–,0.794 µM (active)

# From PubChem BioAssay (NCATS)
